Screens deposited in PubChem BioAssay by National Center for Advancing Translational Sciences (NCATS).
D2 PAM-1: positively modulates the human D2 dopamine receptor allosterically; P14416; HEK293 T-REx D2, calcium flux, EC20 dopamine potentiation; potentiation, % at 10 µM; 0.34% of 340,000 active;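 active means potentiation over 3 SD above the plate norm, cut at about 30% in these data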; further: 0% is about no effect
Target sequence (P14416 whole entry, looked up): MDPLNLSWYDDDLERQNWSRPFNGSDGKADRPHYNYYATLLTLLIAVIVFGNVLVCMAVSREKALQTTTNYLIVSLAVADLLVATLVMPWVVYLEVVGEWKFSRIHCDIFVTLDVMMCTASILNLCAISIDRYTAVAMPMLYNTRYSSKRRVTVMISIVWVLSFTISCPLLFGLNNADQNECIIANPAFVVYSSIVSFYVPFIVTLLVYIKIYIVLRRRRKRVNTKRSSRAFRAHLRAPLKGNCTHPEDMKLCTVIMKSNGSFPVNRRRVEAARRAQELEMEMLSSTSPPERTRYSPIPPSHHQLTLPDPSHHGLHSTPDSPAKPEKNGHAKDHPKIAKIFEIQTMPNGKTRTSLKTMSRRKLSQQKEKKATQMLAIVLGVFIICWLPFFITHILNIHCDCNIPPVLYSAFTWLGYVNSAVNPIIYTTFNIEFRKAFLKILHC
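Cells plated with tetracycline inducer and held overnight at 30 C; calcium dye loaded 30–90 min at room temperature; baseline taken, compound added and read 180 s; EC20 dopamine then added and read 180 s.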
D2 ag-1: human D2 receptor agonism in beta-arrestin assay; DiscoveRx PathHunter D2 beta-arrestin, luminescence, 90 min; 100% = 57 uM dopamine signal; activation, % (concentration not given with the values); 0.084% of 360,000 active; AID 624465; in the data active means activation above about 40%; inconclusive means between about 15% and that limit
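DiscoveRx PathHunter D2 beta-arrestin cells (2,100/well) attached overnight, then compound-stimulated 90 min at 37 C in HBSS/10 mM HEPES/0.1% Tween-20 buffer; beta-galactosidase complementation read by luminescence after 1 h at ambient temperature. Dopamine 57 uM final (EC100) as control.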
D2 antagonist: D2 dopamine receptor (human) antagonism. P14416. HEK293 TREx D2 cells, calcium flux, dopamine EC80. inhibition, % at 10 µM. 2% of 340,000 active. AID 485344; in the data active means inhibition above about 30%; inactive means below that, where a call was filed; further: 0% is about no effect
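Dopamine at EC80 is the agonist stimulus; test compounds precede it by 180 s. Calcium flux read kinetically in a force-coupled, inducible HEK293 T-REx D2 cell line.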
B2AR arrestin: recruits beta-arrestin to the human beta2-adrenergic receptor | P07550 | beta-arrestin recruitment to beta2AR, cell-based reporter | Potency, µM (highest dose often 46.1 µM), without a hit: at the highest dose activation, usual class: activators | 0.02% of 330,000 active | AID 492947;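 further: potency means the concentration at half of the fitted maximal effect; 0% = DMSO controls and full agonism = EC100 isoproterenol or metaproterenol; nearly all actives have a fitted effect of over 65% in size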
D2 ag-2: D2 dopamine receptor (human) agonism; activation, % at 2 µM; HEK293 T-REx D2 cells, calcium flux agonist mode; P14416; 0.53% of 340,000 active;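 active means activation over 3 SD above normal in the single-dose calcium agonist read, cut at about 30% in these data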; further: 0% is about no effect
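Tetracycline-induced HEK293 T-REx cells with force-coupled D2 receptor, plated overnight at 30 C, loaded with no-wash calcium dye. After a 10 s baseline, compound was pin-added and calcium flux read kinetically for 180 s; calcium rises flagged agonists.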
D2 PAM-2: human D2 receptor positive allosteric modulation; DiscoveRx D2 beta-arrestin cells, luminescence, 90 min; 100% = 57 uM dopamine signal; 0.23% of 360,000 active; potentiation, % (test concentration not listed); in the data active means potentiation above about 50%; inconclusive means mostly about 30% to 49%
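PathHunter D2 cells, attached overnight at 37 deg C, received compound in DMSO plus dopamine at EC20 (50 nM final) for 90 min at 37 deg C. Beta-arrestin recruitment was read as luminescence after 1 h with detection reagent at ambient temperature.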
D3 arrestin ag: D3 receptor agonism confirmed, beta-arrestin readout; DiscoveRx D3 beta-arrestin cells, luminescence, 90 min; Potency, µM (highest dose often 76.9 µM), without a hit: at the top dose activation, hits mostly activators; AID 720506; 4% of 2,300 active; shares compounds with D2 ag-2;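 further: potency means the concentration at half of the fitted maximal effect; 100% = dopamine control response; nearly all actives have a fitted effect of over 70% in size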
D2 ag-3: activates human D2 dopamine receptor in D3 counterscreen | shares compounds with D2 ag-2 | DiscoveRx PathHunter D2 beta-arrestin, luminescence, 90 min; response scale: percent relative to full dopamine signal | Potency, µM (highest dose often 76.9 µM), for the others: top-dose activation, usual class: activators | 5.9% of 2,300 active | AID 720507; further: potency means the concentration at half of the fitted maximal effect; % of control where 0% means no effect; nearly all actives have a fitted effect of over 70% in size
An asterisk follows results filed as active; ? = inconclusive; . = not tested or not shown. The list is not random: actives were taken first. Their share in the collection is about 2.4%. Unless noted, the call rests on the fitted dose curve; in most records, active means well fitted activation curve with a large enough effect; inconclusive means small, poorly fitted or top-dose-only effect; inactive means flat fitted curve, though single readings scatter.

SMILES	D2 PAM-1	D2 ag-1	D2 antagonist	B2AR arrestin	D2 ag-2	D2 PAM-2	D3 arrestin ag	D2 ag-3
CCOc1ccc(CCNC(=O)c2[nH]c(C)c(C(C)=O)c2C)cc1OCC	-4	-1	5	0%	0	0	.	.
Cc1cnc(C(=O)Nc2ccc(S(=O)(=O)NCC(C)C)cc2)cn1	-8	-2	36*	-1%	15	-9	7%	-3%
Cc1cc(Oc2ccc(=O)n(C)n2)nc(SCCOc2ccccc2)n1	0	0	-3	0%	0	-1	.	.
CN1CCc2c(sc(/N=C/c3c[nH]c4ccccc34)c2C#N)C1	-26	7	-6	-1%	49*	-20	12%	-4%
COc1ccc2oc(=O)c(C(=O)N3c4ccccc4CC3C)cc2c1 (centres undefined)	.	11	.	0%	.	6	-3%	10%
CC1(c2ccccc2)CCC(=O)NC1 (centres undefined)	.	0	.	.	.	-7	.	.
CCOC(=O)C1CCN(CC(=O)Nc2c(C(=O)OC)[nH]c3cccc(C)c23)CC1	-4	6	9	0%	29	-17	4%	17%
CN1CCc2c(sc(/N=C/c3cc(Cl)ccc3O)c2C#N)C1	-36	52*	83*	0%	88*	26	-11%	10%
CCOc1ccc(/C(C)=N/NC(=O)c2nnn(-c3nonc3N)c2-c2cccs2)cc1	6	-3	2	0%	10	-1	-5%	2%
CC(=O)c1ccccc1OCC(O)CN1CCN(c2ccccn2)CC1 (centres undefined)	0	11	15	0%	0	-6	.	.
CCOc1ccc(S(=O)(=O)c2cn(Cc3ccccc3C)c3ccc(OC)cc3c2=O)cc1	-5	.	.	.	.	.	.	.
N#Cc1ccc(C2=CC(=O)C[C@H](c3ccc(F)cc3)C2)cc1	8	1	-11	0%	0	-13	3%	1%
COc1ccc([C@H]2CC(=O)C=C(c3cccc4c3Oc3ccccc3S4)C2)cc1OC	4	-1	6	0%	1	3	3%	4%
CC(O)CNCCOc1ccccc1-c1ccccc1 (centres undefined)	-24	2	58*	0%	58*	-12	-10%	12%
COc1cc2nc(CN(CCC(C)C)Cc3nc4cc(OC)c(OC)cc4c(=O)[nH]3)[nH]c(=O)c2cc1OC	-1	3	-8	0%	0	2	.	.
c1ccc(N2CCN(C3CC4CCC3C4)CC2)cc1 (centres undefined)	-12	-2	87*	0%	54*	-5	-3%	7%
O=C(NCCCn1ccnc1)C(=O)NCC(c1ccco1)N1CCN(c2ccc(F)cc2)CC1 (centres undefined)	1	3	7	1%	4	-11	.	.
O=C(NCc1ccc(F)cc1)N1CCc2ccccc2C1	-28	0	-23	0%	-2	-3	.	.
COc1ccc(OCc2cc(C(=O)NC3Cc4ccccc4C3)no2)c(Cl)c1	3	-1	.	0%	.	5	2%	0%
O=C(Cc1ccc([N+](=O)[O-])cc1)c1ccccc1	.	5	.	.	.	-2	.	.
Cc1cc(Cl)ccc1OC(C)C(=O)NN1C(=O)c2ccccc2C1=O (centres undefined)	14	1	-7	0%	0	-7	.	.
CCCCCCCC/C=C\CCCCCCCC(=O)NCCc1ccc(O)c(O)c1	7	100*	57*	0%	39*	?	4µM*	16µM*
Cc1cc(Cl)ccc1OC(C)C(=O)NN=C1CCCCCC1 (centres undefined)	2	-4	0	0%	2	-6	.	.
COc1ccc2ccccc2c1CN1CCN(C(=O)c2ccco2)CC1	-27	58*	89*	0%	69*	26	?	25µM*
CCCS(=O)(=O)N1CCCC(C(=O)NCCCN2CCN(c3cccc(Cl)c3)CC2)C1 (centres undefined)	-23	7	51*	-1%	48*	-29	?	22%
SMILES	D2 PAM-1	D2 ag-1	D2 antagonist	B2AR arrestin	D2 ag-2	D2 PAM-2	D3 arrestin ag	D2 ag-3
CCOCCCn1c(=S)[nH]c2cc(C(=O)NCCN(CC)CC)ccc2c1=O	-12	9	.	0%	.	1	-8%	12%
O=C(Nc1ccccc1N1CCOCC1)C1CCCO1 (centres undefined)	.	0	.	0%	.	-15	.	.
CCCc1cc(=O)[nH]c(Nc2ccc3c(c2)OCCO3)n1	-6	5	-5	0%	-1	-4	.	.
Nc1ccc(C(=O)N/N=C\c2ccc(OC(=O)c3ccccc3Cl)cc2)cc1	11	-2	33*	0%	1	-24	3%	1%
CCS(=O)(=O)N1CCC(C(=O)NCCCN2CCN(c3ccccc3F)CC2)CC1	-18	?	86*	-1%	69*	18	?	?
COc1ccc(N=C2NC(=O)S/C2=C\c2ccc(N(C)C)cc2)cc1	-20	-5	-15	0%	14	-47	-25%	-13%
O=c1c2oc3ccccc3c2n(Cc2cccc(Cl)c2)c(=O)n1Cc1ccc2c(c1)OCO2	-1	.	.	.	1	.	.	.
Cc1ccc(-c2nn(-c3cccc(F)c3)cc2CN(Cc2nccn2C)C(C)C)o1	-15	-4	3	0%	-1	-18	.	.
O=C(COc1ccc(Cl)cc1)NCCc1csc(-c2ccc(F)cc2)n1	8	.	.	.	-1	.	.	.
C=CCc1cccc(/C=C/c2cc(=O)c3ccccc3[nH]2)c1O	-5	-2	1	2%	1	-14	.	.
CC(/C=C/c1ccccc1)=N\NC(=S)NC(C)C	-17	-9	2	0%	31*	-22	-4%	-6%
CC1CCCC(C)N1CCCNC(=O)Cn1ncc2c([nH]c3ccccc32)c1=O (centres undefined)	-3	1	8	0%	0	-9	.	.
CNC(=S)Nc1cc2oc3ccccc3c2cc1OC	-19	2	14	-1%	57*	7	-2%	16%
COC(=O)c1cccc(C23CC4(C2)[C@H](CN(Cc2ccc(-c5ccccc5)cc2)[C@@H]4c2ccccc2)C3c2ccccc2)c1 (some centres undefined)	5	-3	9	0%	0	-4	.	.
COc1ccccc1C(=O)N/C(=C\c1cn(C)c2ccccc12)C(=O)NCCCN1CCOCC1	10	-3	-68	0%	0	-4	.	.
O=C(CCCn1c(=O)[nH]c2ccsc2c1=O)N1CCN(Cc2ccc3c(c2)OCO3)CC1	-6	-3	.	0%	.	-19	-1%	10%
CCC(C)NC(=O)C1CCN(CCCc2ccccc2)CC1 (centres undefined)	-18	-4	-1	-1%	51*	-9	-4%	5%
